The values below come from PubChem BioAssay (EPA / NIEHS).

The source made the active and inactive calls. The calls were made as follows: active = hit-call score of the fitted dose curve at least 0.9, where 1 is the maximum; inactive = score below 0.9.

Holding throughout (settings): mRNA level, 48 h; actives raise or lower the signal
Read-out in assay [1]: Paternally Expressed 10 (PEG10), PEG10 (gene 23089)
The assay is described as follows: LTEA_HepaRG_PEG10: Life Technologies and Expression Analysis (LTEA) Assay for Paternally Expressed 10 (PEG10) using HepaRG (AID 2283520).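 As to AC50: PEG10 transcript by qRT-PCR normalised to ACTB GAPDH and POLR2A.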 The essentials:
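After 48 h exposure of differentiated HepaRG cells (0.5% DMSO vehicle, eight concentrations up to 100 uM, duplicates), PEG10 mRNA was measured by TaqMan qRT-PCR. Values were normalised to endogenous control genes and analysed bidirectionally against vehicle.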

Read-out in assay [2]: Nuclear factor NF-kappa-B p105 subunit (Homo sapiens) (UniProt P19838)
The assay is described as follows: LTEA_HepaRG_NFKB1: Life Technologies and Expression Analysis (LTEA) Assay for Nuclear Factor Kappa B Subunit 1 (NFKB1) using HepaRG (AID 2283521).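 As to outcome: TaqMan qRT-PCR transcript normalised to ACTB GAPDH and POLR2A housekeeping genes.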 The method in brief: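 Differentiated human HepaRG cells were exposed for 48 h in serum-free induction medium to eight concentrations (top 100 uM, half-log steps, 0.5% DMSO), in duplicate. NFKB1 mRNA was measured by TaqMan qRT-PCR, normalized to ACTB/GAPDH/POLR2A, and fitted bidirectionally against DMSO.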

Read-out in assay [3]: Protein phosphatase 2A (PPP2R4), PTPA (gene 5524)
Put plainly: LTEA_HepaRG_PPP2R4: Life Technologies and Expression Analysis (LTEA) Assay for Protein phosphatase 2A (PPP2R4) using HepaRG (AID 2283522). The essentials:
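Using HepaRG cultures maintained in 0.5% DMSO, chemicals are tested 48 h at up to 100 uM in duplicate. Induction or suppression of PPP2R4 mRNA, measured by qRT-PCR, is fitted bidirectionally against the vehicle baseline.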

Read-out in assay [4]: Phosphatase and tensin (PTEN), PTEN (gene 5728)
The assay is described as follows: LTEA_HepaRG_PTEN: Life Technologies and Expression Analysis (LTEA) Assay for Phosphatase and tensin (PTEN) using HepaRG (AID 2283523). The method in brief: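 Expression of PTEN is quantified in the human liver line HepaRG following two days of dosing (top concentration 100 uM, half-log dilutions, 0.5% DMSO). Values derive from bidirectional curve fitting relative to DMSO controls.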

Read-out in assay [5]: solute carrier (SLC22A1), SLC22A1 (gene 6580)
The assay is described as follows: LTEA_HepaRG_SLC22A1: Life Technologies and Expression Analysis (LTEA) Assay for solute carrier (SLC22A1) using HepaRG (AID 2283524). The essentials: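 Transcript induction or suppression of SLC22A1 in human HepaRG cultures is scored after 48 h chemical treatment, with DMSO (0.5%) as baseline for bidirectional fitting. Concentrations span eight half-log points topping at 100 uM.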

Read-out in assay [6]: Pyruvate Dehydrogenase Kinase 4 (PDK4), PDK4 (gene 5166)
Put plainly: LTEA_HepaRG_PDK4: Life Technologies and Expression Analysis (LTEA) Assay for Pyruvate Dehydrogenase Kinase 4 (PDK4) using HepaRG (AID 2283525). The method in brief:
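Eight-point, half-log concentration series (max 100 uM, 0.5% DMSO) applied to differentiated HepaRG cells for 48 h in duplicate. Endpoint: PDK4 mRNA induction or repression by qRT-PCR against DMSO baseline.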

Read-out in assay [7]: NAD(P)H dehydrogenase [quinone] 1 (NQO1), NQO1 (gene 1728)
The assay is described as follows: LTEA_HepaRG_NQO1: Life Technologies and Expression Analysis (LTEA) Assay for NAD(P)H dehydrogenase [quinone] 1 (NQO1) using HepaRG (AID 2283526). The essentials:
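In this assay, gene expression is read by qRT-PCR after 48 h exposure of HepaRG cells to eight concentrations (max 100 uM, half-log) in 0.5% DMSO. Each chemical runs in duplicate, and activity is scored relative to vehicle.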

Read-out in assay [8]: Nuclear factor erythroid 2-related factor 2 (Homo sapiens) (UniProt Q16236)
The assay is described as follows: LTEA_HepaRG_NFE2L2: Life Technologies and Expression Analysis (LTEA) Assay for Nuclear factor erythroid 2-related factor 2 (NFE2L2) Transcription Factor using HepaRG (AID 2283527).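 As to outcome: TaqMan qRT-PCR transcript level normalised to ACTB GAPDH and POLR2A housekeeping genes.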 The essentials: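 Human liver HepaRG line treated in duplicate for 48 h with an eight-point series topping at 100 uM. Gene expression of NFE2L2 by qRT-PCR, bidirectionally fitted against the vehicle control.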

Read-out in assay [9]: succinate dehydrogenase complex iron sulfur subunit B (SDHB), SDHB (gene 6390)
Put plainly: LTEA_HepaRG_SDHB: Life Technologies and Expression Analysis (LTEA) Assay for succinate dehydrogenase complex iron sulfur subunit B (SDHB) using HepaRG (AID 2283528). The method in brief:
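HepaRG, 48 h exposure, 8-pt half-log series from 100 uM in 0.5% DMSO, duplicates. Readout: SDHB mRNA by Fluidigm qRT-PCR vs housekeeping genes; bidirectional fit relative to DMSO.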

Read-out in assay [10]: Signal transducer and activator of transcription 3 (Homo sapiens) (UniProt P40763)
The assay is described as follows: LTEA_HepaRG_STAT3: Life Technologies and Expression Analysis (LTEA) Assay for Signal transducer and activator of transcription (STAT3) using HepaRG (AID 2283529). The method in brief:
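In this transcriptional endpoint, HepaRG cultures receive test chemicals at up to 100 uM for 48 h, tested in duplicate. STAT3 mRNA is normalized to ACTB, GAPDH and POLR2A.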

Chain of Signal transducer and activator of transcription 3 (Homo sapiens) (P40763 whole entry, looked up): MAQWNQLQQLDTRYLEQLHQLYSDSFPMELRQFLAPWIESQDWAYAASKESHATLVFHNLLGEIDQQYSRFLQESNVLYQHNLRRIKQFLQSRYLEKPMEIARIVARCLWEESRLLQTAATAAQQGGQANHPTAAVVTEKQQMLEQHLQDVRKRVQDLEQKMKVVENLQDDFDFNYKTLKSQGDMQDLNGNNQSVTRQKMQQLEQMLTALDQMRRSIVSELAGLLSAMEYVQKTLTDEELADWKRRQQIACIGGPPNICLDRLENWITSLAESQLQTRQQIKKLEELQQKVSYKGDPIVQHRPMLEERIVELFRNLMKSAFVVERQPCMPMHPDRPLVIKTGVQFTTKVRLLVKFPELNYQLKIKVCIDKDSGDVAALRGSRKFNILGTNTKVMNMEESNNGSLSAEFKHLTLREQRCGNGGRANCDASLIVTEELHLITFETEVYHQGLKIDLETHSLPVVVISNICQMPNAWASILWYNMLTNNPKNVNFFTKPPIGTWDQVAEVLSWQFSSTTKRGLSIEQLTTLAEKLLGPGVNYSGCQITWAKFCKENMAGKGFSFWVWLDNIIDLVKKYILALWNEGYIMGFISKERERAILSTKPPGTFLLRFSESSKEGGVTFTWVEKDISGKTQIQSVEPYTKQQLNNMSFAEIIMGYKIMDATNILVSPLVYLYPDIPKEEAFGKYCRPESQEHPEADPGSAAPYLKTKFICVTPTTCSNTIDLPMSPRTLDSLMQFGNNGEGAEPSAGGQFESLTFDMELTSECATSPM
Chain of Nuclear factor NF-kappa-B p105 subunit (Homo sapiens) (P19838 whole entry, looked up): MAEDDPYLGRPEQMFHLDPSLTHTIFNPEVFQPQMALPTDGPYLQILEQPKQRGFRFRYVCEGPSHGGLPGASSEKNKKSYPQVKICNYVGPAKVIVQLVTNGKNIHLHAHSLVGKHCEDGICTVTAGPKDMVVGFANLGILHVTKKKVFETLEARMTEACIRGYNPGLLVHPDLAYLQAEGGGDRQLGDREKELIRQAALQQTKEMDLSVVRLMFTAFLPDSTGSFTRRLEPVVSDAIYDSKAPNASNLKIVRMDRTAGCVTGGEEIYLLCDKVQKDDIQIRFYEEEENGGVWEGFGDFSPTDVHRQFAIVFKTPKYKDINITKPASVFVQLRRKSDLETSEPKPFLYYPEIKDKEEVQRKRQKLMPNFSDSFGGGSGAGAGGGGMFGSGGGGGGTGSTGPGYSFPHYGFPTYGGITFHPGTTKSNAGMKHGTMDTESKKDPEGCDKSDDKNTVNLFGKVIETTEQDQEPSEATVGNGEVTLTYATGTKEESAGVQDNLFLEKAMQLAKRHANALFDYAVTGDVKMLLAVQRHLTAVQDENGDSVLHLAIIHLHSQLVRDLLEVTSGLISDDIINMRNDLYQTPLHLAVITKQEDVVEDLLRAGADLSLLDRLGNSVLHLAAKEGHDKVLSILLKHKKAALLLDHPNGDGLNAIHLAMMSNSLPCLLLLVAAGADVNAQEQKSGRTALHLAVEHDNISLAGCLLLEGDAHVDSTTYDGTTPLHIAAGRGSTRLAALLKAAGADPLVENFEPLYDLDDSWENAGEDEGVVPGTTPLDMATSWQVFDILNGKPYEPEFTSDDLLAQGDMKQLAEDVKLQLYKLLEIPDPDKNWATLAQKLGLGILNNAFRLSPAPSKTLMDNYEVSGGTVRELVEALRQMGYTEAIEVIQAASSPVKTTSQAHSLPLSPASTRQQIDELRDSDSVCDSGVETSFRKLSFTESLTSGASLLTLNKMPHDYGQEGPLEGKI
Chain of Nuclear factor erythroid 2-related factor 2 (Homo sapiens) (Q16236 whole entry, looked up): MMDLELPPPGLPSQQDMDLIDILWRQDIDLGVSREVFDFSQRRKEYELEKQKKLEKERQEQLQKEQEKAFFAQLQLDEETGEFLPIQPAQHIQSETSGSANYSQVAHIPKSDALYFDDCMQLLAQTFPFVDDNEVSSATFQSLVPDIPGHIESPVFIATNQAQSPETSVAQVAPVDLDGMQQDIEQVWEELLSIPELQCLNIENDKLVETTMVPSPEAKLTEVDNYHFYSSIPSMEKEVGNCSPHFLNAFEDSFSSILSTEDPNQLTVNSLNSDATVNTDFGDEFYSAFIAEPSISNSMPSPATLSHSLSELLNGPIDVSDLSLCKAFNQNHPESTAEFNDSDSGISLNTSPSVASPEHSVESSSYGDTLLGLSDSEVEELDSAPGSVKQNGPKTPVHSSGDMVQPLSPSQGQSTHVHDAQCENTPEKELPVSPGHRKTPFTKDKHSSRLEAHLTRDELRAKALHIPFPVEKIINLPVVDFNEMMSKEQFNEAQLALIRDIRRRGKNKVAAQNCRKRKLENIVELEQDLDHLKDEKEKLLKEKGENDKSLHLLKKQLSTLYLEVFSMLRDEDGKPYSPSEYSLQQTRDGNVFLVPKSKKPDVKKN

For the compound `CCCCCCC(CCCCCCCCCCC(=O)OCC(COC(C)=O)OC(C)=O)OC(C)=O` (centres undefined), the compound was called inactive in [1], in assay [2], in [3], in [4], in assay [5] and in assay [6]. Further, the compound was classed as inactive in assay [7], in assay [8], in assay [9] and in assay [10].

For the compound `CC(=O)OCC(COC(C)=O)OC(C)=O`, the outcome in assay [1], in [2], in [3], in assay [4], in [5] and in assay [7] was inactive. For the same compound, the compound was classed as inactive in assay [8], in [9] and in assay [10].

Usually AC50 stands for the midpoint of the concentration-response curve, whichever way the signal moves. For the compound `CN(C)CCCN1c2ccccc2Sc2ccc(Cl)cc21`, the AC50 is 18.2 µM (active) in assay [1]; 78.4 µM (active) in assay [2]; 78 µM (active) in [4]; 79.4 µM (active) in assay [5]; 83.9 µM (active) in assay [7]; 82.4 µM (active) in assay [8]. For the same compound, the outcome in assay [3] and in assay [10] was inactive.

On to `CN(C)C(=O)NC1(c2ccccc2)CCN(CCC[C@]2(c3ccc(Cl)c(Cl)c3)CCCN(C(=O)c3ccccc3)C2)CC1`, for which the AC50 in assay [1] was 12.5 µM (active); in assay [2], 21.3 µM (active); in assay [3], 21.2 µM (active); in assay [5], 23.8 µM (active); in [6], 19.2 µM (active); in assay [7], 21.7 µM (active). The compound was classed as inactive in [4], in [9] and in assay [10].

As for `CC(C)OC(=O)C(C)(C)Oc1ccc(C(=O)c2ccc(Cl)cc2)cc1`, the result in assay [1], in assay [2], in [3], in [4], in [5] and in assay [7] was inactive. Also, the outcome in assay [8], in assay [9] and in [10] was inactive.

Regarding `O=[Si]=O`, the compound was classed as inactive in assay [1], in [2], in [3], in assay [4], in [5] and in assay [7]. Also, the outcome in assay [8], in assay [9] and in assay [10] was inactive.

Regarding `C=CCc1ccc(OC)c(OC)c1`, the compound was classed as inactive in [1], in assay [2], in [3], in [5], in assay [7] and in assay [8]. Further, the result in [9] and in [10] was inactive. In [4], the concentration at half-maximal activity (AC50) is 0.0454 µM (active).

Consider `CCCCCCCCCCCCCCCCO`, for which the compound was called inactive in assay [1], in assay [2], in assay [3], in [4], in assay [5] and in assay [7]. Further, the result in [8], in assay [9] and in assay [10] was inactive.

In the case of `CCCCCCC(C=O)=Cc1ccccc1`, the compound was classed as inactive in [1], in assay [2], in assay [3], in assay [4], in [5] and in [7]. Further, the compound was classed as inactive in assay [8], in assay [9] and in assay [10].

As to `Cc1occc(=O)c1O`, the outcome in [1], in [2], in assay [3], in [4], in assay [5] and in [7] was inactive. Further, the outcome in [8], in assay [9] and in assay [10] was inactive.

For the compound `CC(=O)OC1CC(C)OC(C)O1` (centres undefined), the compound was classed as inactive in assay [1], in assay [2], in assay [3], in assay [4], in assay [5] and in assay [7]. The compound was called inactive in assay [8], in assay [9] and in assay [10].

Take `O=C(O)CN(CC(=O)O)CC(=O)O`: the outcome in assay [1], in assay [2], in assay [3], in assay [4], in assay [5] and in [7] was inactive. The compound was classed as inactive in assay [8], in assay [9] and in assay [10].

For `C#CC(O)C(CC)CCCC` (centres undefined), the compound was classed as inactive in assay [1], in assay [2], in assay [3], in assay [4], in [5] and in [7]. The result in assay [8], in assay [9] and in assay [10] was inactive.

Consider `CC(=O)[C@@]1(O)CC[C@H]2[C@@H]3CCC4=CC(=O)CC[C@]4(C)[C@H]3CC[C@@]21C`, for which the half-maximal activity concentration (AC50) in assay [1] was 7.76 µM (active). For the same compound, the call in assay [2], in assay [3], in assay [4], in [5], in [7] and in [8] was inactive. For the same compound, in assay [10], the outcome was inactive.

For `CC1=C(C)S(=O)(=O)CCS1(=O)=O`, the result in assay [1], in assay [2], in assay [4], in assay [7], in [9] and in assay [10] was inactive. The AC50 in [3] is 74.4 µM (active); in assay [5], 82.1 µM (active); in assay [8], 65.7 µM (active).
